This note sets out measurements from PubChem BioAssay (NCATS).

Records with an inconclusive call do not appear. The source made the active and inactive calls. Unless noted, the call rests on the fitted dose curve; in most records, active means well fitted curve in the direction sought with a large enough effect; inconclusive means small, poorly fitted or top-dose-only effect, or another doubt; inactive means no such curve, though single readings can be large; an effect the other way counts as inactive or inconclusive.

The target of assay [1] is Chromobox protein homolog 1 (Homo sapiens) (UniProt P83916). Description: qHTS Validation Assay for Inhibitors of HP1-beta Chromodomain Interactions with Methylated Histone Tails (AID 488953). Further: nearly all actives have a fitted effect of over 50% in size. Further: potency means the concentration at half of the fitted maximal effect. The gist of the method: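 50 nM HP1-beta + 50 nM biotin-H3(1-18)K9me3, PBS pH 7.4, 0.01% Tween-20, 30 min RT; compound added, 30 min RT; AlphaScreen beads 10 ug/mL final, 30 min dark; luminescence read.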

The target of assay [2] is Methanococcus maripaludis chaperonin (MmCpn) (UniProt Q6LX38). In words: High-Throughput Screening for Modulators of Cytosolic Chaperonin Activity: MmCpn Primary Screen (AID 488978).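 Further: 50 nM MmCpn enzyme hydrolysing 30 µM ATP at 37 °C; 0% is about no effect.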 The gist of the method:
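Measures ATPase turnover of the M. maripaludis chaperonin (50 nM final) against 30 uM ATP over 10 min at 37C, with compound added 5 min beforehand at room temperature. ADP is quantified by HTRF immunodetection.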

Assay [3] deals with Thyrotropin receptor (Homo sapiens) (UniProt P16473). In words: qHTS Assay for Antagonists of the Thyroid Stimulating Hormone Receptor (AID 488980). Further: series mostly up to about 58 µM; 0% is about no effect. The gist of the method:
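Cells expressing human TSHR (HEK293) are dispensed in HBSS/HEPES containing 70 uM RO 20-1724, compound is added, then TSH at EC80 (4 nM final). Antibody in lysis buffer follows, 30 minutes at room temperature before HTRF detection.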

The target in assay [4] is D(1A) dopamine receptor (Homo sapiens) (UniProt P21728). Description: HTS Assay for Allosteric Agonists of the Human D1 Dopamine Receptor: Primary Screen for Agonists (AID 488981). Further: 0% is about no effect. The method in brief:
(§1)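 Tetracycline-induced HEK293 Trex D1 cells with forced coupling to calcium, loaded with no-wash calcium dye; kinetic fluorescence read 180 s after compound addition for agonism, then a further 180 s after an EC20 dopamine challenge for potentiation.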

Assay [5] has the same target. In words: HTS Assay for Allosteric Agonists of the Human D1 Dopamine Receptor: Primary Screen for Potentiators (AID 488982). Further: potency means the concentration at half of the fitted maximal effect. The method in brief: as §1
Assay [6] in a line: Validation screen for small molecules that induce genotoxicity in human embryonic kidney (HEK293T) cells expressing luciferase-tagged ELG1 (AID 493106). Further: 0% is about no effect. The gist of the method: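 Luminescence from an ELG1-luciferase fusion serves as the read-out, rising when genetic stress elevates ELG1 protein. HEK293T reporter cells (2,000 per well) received 23 nL compound, incubated 16 hr at 37 °C, then ONE-Glo for 30 min at room temperature.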

Assay [7] concerns the target ATPase family AAA domain-containing protein 5 (Homo sapiens) (UniProt Q96QE3). Description: Validation screen for small molecules that inhibit ELG1-dependent DNA repair in human embryonic kidney (HEK293T) cells expressing luciferase-tagged ELG1 (AID 493107).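 Further: cells co-treated with the DNA-damaging agent 5-fluorouridine alongside compound; series mostly up to about 46 µM; on the % scale 0 is the no-effect control and ±100 the full control effect; inhibitors lower the ELG1-luciferase luminescence signal; nearly all actives have a fitted effect of over 70% in size.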 The gist of the method: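 Luminescence from ONE-Glo, developed 30 min at room temperature, served as read-out of ELG1-luciferase levels. Beforehand, reporter HEK293T cells received 5-fluorouridine plus test compound for 16 hr at 37 °C.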

The target of assay [8] is Thyrotropin-releasing hormone receptor (Homo sapiens) (UniProt P34981). In words: qHTS for Small Molecule Agonists and Allosteric Enhancers of Human TRH Receptor: Validation Screen for Agonists (AID 493127;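 active means calcium activation more than 3 SD above the typical response in the agonist read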;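 further: intracellular calcium rise by fluo-8 fluorescence before TRH EC20 addition; 0% is about no effect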). As to conditions: TRH receptor agonist cell assay; at 2 µM; stronger effect = higher value. The method in brief: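 Cells 2000/well, 10% FCS, 18 h 33.5C/5% CO2 → fluo-8 Ca dye, RT 30 min–1.5 h → FDSS baseline 10 × 1 s → compound added → 230 cycles (1 s/cycle) agonist mode. TRH controls.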

Assay [9] can be described thus: Nrf2 qHTS screen for inhibitors: Validation (AID 493153; active means well fitted inhibition curve with a large enough effect in the main read-out, with a control signal flat, not every such curve was filed as active). As to conditions: Potency: luciferase luminescence; viability change: measured here: cytotoxicity max response. The method in brief: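 Luminescence from an ARE-firefly luciferase reporter in A549 cells gives Nrf2 inhibition; an earlier CellTiter-Fluor fluorescent read flags cytotoxicity. Cells in 5% FBS OPTI-MEM received compound dilution series for 18-24 h at 37°C.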

Assay [10] can be described thus: qHTS for Inhibitors of Cell Surface uPA Generation: Validation Assay (AID 493164). Further: 0% is about no effect. The gist of the method: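 RAW 264.7 cells (4000/well) were plated overnight, then exposed for 18 h at 37 C, 5% CO2 to compounds in a 7-point 1:5 titration (2.45 nM–38.3 uM final). Intracellular ATP was read by ATP-Lite luminescence.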
Assay [11] has as its target Galactokinase (Homo sapiens) (UniProt P51570). Description: qHTS Validation Assay for Inhibitors of Human Galactokinase (GALK) (AID 493189). Further: 0% is about no effect. The method in brief:
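Compounds were pin-transferred into ATP buffer, then GALK-galactose mix was added (final 5 nM enzyme, 100 uM galactose, 35 uM ATP). After 1 h at room temperature, remaining ATP was measured luminescently.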

Assay [12] can be described thus: Validation screen for small molecules that induce DNA re-replication in SW480 colon adenocarcinoma cells (AID 504364). Further: 0% is about no effect. The method in brief:
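250 cells/well; compound pinned in; 48 hr, 37 C, 5% CO2; Hoechst added, 40 min; nuclear fluorescence imaged, 405 ex / 500-530 em; re-replication scored as increase in high-intensity nuclei.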

Assay [13] addresses Peptidyl-prolyl cis-trans isomerase NIMA-interacting 1 (Homo sapiens) (UniProt Q13526). Description: qHTS Validation Assay to Find Inhibitors of Pin1 (AID 504536; active means well fitted inhibition curve with a large enough effect in the polarisation, with a control signal flat, not every such curve was filed as active; the % refers to the polarisation;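 further: 0% = full Pin1 enzyme wells and -100% = no-enzyme wells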). The gist of the method: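 Fluorescence polarization competition: compounds (titration) displace HiFluor-488-labeled Pin1-1b peptide from Pin1 (0.3 uM final) in pH 7.5 HEPES buffer with DTT, 10 min at room temperature; %Activity normalized to no-enzyme wells, curves fitted.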

The target in assay [14] is Phosphoglycerate kinase, glycosomal (Trypanosoma brucei brucei) (UniProt P07378). In words: qHTS Validation Assay to Find Inhibitors of Phosphoglycerate Kinase (AID 504547).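 Further: control wells lack PGK and mark full inhibition.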 The method in brief: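 PGK activity was coupled to GAPDH (100nM final), which generates the unstable substrate 1,3-bisphosphoglycerate in-well. Reactions ran 60 minutes at room temperature in 100mM TEA pH 7.6, 5mM MgCl2, 0.01% Tween-20, then Kinase-Glo Plus luminescence was read.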

The target in assay [15] is phosphoglycerate mutase (Leishmania major) (UniProt Q4Q090). Description: qHTS Validation Assay to Find Inhibitors of Phosphoglycerate Mutase (AID 504548).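 Further: end-point luminescence from Kinase-GloPlus after the PGAM reaction; series mostly up to about 58 µM; on the % scale 0 is the no-effect control and ±100 the full control effect.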 The conditions noted are these: Potency: inhibition qHTS. The gist of the method:
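L. major PGAM (1.25nM final) was added to substrate buffer and pinned compound, incubated 45 minutes at room temperature, then Kinase-GloPlus added; luminescence read after 10 minutes. Buffer: 100 mM TEA pH 7.6, 5 mM MgCl2, 0.01% Tween-20.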

Assay [16] has as its target Ubiquitin carboxyl-terminal hydrolase 1 (Homo sapiens) (UniProt O94782). Description: Inhibitors of USP1/UAF1: Pilot qHTS (AID 504865).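 Further: rhodamine fluorescence freed from ubiquitin-rhodamine substrate followed over time; top concentration of the series differs between compounds; on the % scale 0 is the no-effect control and ±100 the full control effect; nearly all actives have a fitted effect of over 35% in size.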 The gist of the method:
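Kinetic fluorescence assay: 1nM USP1/UAF1, 15 min compound preincubation, then 150nM Ub-Rho; 480/540 nm.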

Assay [17] in a line: qHTS for Inhibitors of ATXN expression: Validation of Cytotoxic Assay (AID 588349). Further: on the % scale 0 is the no-effect control and ±100 the full control effect. The gist of the method:
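Read-out: ATP-based luminescence (CellTiter Glo) reflecting viability of HEK293 cells after 72 hr incubation at 37 degrees C with a concentration series of each compound.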

In assay [18] the target is D(1A) dopamine receptor (Homo sapiens) (UniProt P21728). In words: HTS Assay for Allosteric Agonists of the Human D1 Dopamine Receptor: Primary Screen for Antagonists (AID 488983).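 Further: calcium flux response to an EC80 dopamine challenge measured with no-wash dye; on the % scale 0 is the no-effect control and ±100 the full control effect; nearly all actives have a fitted effect of over 65% in size.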 The method in brief:
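Cells are induced with tetracycline and incubated overnight at 30 C, then loaded with calcium dye for 30 to 90 minutes at room temperature. Compound addition is followed by a 180 s read, then an EC80 dopamine addition and another 180 s read.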

Assay [19] in a line: qHTS for Inhibitors of ATXN expression: Validation (AID 588378). Further: series mostly up to about 57 µM; on the % scale 0 is the no-effect control and ±100 the full control effect; nearly all actives have a fitted effect of over 75% in size. The method in brief:
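Validation of ATXN2 expression inhibitors uses a cell-based luciferase fusion reporter in HEK293 cells, with 24 h compound exposure and paired viability (fluorescence) and reporter (luminescence) end-point reads.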

For assay [20], the target named is ATP-dependent 6-phosphofructokinase (Trypanosoma brucei brucei) (UniProt O15648). In words: qHTS Assay to Find Inhibitors of T. brucei phosphofructokinase: hit validation (AID 492961).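 Further: luminescence reports ADP formed as PFK phosphorylates fructose-6-phosphate with ATP; series mostly up to about 51 µM; on the % scale 0 is the no-effect control and ±100 the full control effect.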 The gist of the method:
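Compounds titrated; %activity normalized to 0x and 1x enzyme controls, curve-fitted. Readout: ADP-Glo luminescence after 45 min room-temperature reaction of 1.25 nM PFK, 0.1 mM ATP, 0.5 mM F6P, pH 8.0.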

D(1A) dopamine receptor (Homo sapiens), sequence (P21728 whole entry, looked up): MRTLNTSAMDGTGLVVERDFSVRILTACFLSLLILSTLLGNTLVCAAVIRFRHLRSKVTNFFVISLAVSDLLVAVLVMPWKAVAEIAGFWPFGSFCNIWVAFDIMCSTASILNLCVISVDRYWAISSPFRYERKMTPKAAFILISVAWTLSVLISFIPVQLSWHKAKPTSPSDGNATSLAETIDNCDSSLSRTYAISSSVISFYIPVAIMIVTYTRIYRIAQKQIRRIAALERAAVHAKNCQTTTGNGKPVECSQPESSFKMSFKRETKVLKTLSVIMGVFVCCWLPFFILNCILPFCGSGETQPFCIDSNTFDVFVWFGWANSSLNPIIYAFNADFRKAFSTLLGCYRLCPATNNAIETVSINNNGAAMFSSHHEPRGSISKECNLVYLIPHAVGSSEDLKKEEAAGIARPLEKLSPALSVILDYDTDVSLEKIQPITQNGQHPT
ATPase family AAA domain-containing protein 5 (Homo sapiens), sequence (Q96QE3 whole entry, looked up, the tested form may be a part): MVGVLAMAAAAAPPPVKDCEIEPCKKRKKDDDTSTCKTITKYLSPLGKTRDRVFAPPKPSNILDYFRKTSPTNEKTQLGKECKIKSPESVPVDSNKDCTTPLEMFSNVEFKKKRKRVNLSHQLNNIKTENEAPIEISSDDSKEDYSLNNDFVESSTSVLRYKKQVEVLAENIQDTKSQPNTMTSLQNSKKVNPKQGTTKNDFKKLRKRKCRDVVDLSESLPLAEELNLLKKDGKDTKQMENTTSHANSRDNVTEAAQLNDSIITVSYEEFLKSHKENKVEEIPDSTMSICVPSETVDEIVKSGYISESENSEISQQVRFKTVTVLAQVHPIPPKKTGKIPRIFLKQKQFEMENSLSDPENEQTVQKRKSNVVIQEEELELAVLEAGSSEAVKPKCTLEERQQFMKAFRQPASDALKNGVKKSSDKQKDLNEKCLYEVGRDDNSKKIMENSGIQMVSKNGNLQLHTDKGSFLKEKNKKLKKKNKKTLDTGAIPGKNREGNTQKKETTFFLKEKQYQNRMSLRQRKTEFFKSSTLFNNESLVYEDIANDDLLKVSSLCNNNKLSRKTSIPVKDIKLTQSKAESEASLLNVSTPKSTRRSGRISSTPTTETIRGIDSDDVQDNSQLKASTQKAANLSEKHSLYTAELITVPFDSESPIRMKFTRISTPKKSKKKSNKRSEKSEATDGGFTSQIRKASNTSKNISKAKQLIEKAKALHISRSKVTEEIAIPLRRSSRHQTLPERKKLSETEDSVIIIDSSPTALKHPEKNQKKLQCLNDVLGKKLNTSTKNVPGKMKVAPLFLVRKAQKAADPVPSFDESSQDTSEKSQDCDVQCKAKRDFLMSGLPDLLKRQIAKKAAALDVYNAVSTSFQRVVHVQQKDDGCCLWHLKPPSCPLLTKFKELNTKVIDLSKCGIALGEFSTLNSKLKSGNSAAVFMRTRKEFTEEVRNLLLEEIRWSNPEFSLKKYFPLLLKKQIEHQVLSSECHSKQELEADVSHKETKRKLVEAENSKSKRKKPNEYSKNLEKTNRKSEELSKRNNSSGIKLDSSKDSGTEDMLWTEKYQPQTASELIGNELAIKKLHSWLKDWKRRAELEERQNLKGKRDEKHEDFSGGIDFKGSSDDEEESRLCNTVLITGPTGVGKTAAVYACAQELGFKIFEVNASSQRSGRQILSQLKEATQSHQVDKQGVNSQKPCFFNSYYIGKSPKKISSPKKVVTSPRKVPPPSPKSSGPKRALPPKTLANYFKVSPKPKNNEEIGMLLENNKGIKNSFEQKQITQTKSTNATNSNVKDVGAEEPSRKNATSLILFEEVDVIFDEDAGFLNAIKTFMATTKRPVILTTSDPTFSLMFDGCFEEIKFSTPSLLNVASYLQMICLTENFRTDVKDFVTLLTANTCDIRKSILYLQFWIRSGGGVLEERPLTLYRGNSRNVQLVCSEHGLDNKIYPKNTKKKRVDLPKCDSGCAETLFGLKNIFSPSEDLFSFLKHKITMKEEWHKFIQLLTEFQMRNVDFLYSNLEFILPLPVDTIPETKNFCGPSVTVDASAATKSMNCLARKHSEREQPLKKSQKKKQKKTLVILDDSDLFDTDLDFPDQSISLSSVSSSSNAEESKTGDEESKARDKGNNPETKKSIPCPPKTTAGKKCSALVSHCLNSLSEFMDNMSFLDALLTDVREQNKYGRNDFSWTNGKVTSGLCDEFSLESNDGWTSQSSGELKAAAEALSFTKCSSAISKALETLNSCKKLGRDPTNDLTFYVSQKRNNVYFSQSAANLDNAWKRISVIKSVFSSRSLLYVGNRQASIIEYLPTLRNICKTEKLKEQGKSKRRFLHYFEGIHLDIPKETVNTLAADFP
Chromobox protein homolog 1 (Homo sapiens), sequence (P83916 whole entry, looked up): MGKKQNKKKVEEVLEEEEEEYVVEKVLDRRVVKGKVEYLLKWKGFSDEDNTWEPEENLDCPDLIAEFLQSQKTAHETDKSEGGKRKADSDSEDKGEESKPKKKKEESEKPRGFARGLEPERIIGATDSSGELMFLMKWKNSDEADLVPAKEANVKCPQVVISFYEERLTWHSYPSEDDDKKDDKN
phosphoglycerate mutase (Leishmania major), sequence (Q4Q090 1-553): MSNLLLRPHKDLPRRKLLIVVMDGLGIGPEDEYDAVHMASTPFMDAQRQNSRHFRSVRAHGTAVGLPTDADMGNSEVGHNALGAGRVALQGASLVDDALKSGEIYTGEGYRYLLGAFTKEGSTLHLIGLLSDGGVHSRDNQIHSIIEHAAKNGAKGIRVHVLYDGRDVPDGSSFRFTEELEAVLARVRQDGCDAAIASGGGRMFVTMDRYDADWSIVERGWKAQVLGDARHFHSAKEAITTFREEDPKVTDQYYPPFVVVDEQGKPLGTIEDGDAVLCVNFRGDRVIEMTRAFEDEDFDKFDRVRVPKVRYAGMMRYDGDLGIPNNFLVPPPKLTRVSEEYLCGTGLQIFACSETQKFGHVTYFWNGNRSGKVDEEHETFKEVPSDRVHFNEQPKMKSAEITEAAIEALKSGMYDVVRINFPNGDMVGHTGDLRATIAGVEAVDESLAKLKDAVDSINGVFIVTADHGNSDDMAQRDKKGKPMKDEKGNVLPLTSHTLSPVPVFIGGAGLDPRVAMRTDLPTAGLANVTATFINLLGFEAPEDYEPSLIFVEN
Ubiquitin carboxyl-terminal hydrolase 1 (Homo sapiens), sequence (O94782 whole entry, looked up): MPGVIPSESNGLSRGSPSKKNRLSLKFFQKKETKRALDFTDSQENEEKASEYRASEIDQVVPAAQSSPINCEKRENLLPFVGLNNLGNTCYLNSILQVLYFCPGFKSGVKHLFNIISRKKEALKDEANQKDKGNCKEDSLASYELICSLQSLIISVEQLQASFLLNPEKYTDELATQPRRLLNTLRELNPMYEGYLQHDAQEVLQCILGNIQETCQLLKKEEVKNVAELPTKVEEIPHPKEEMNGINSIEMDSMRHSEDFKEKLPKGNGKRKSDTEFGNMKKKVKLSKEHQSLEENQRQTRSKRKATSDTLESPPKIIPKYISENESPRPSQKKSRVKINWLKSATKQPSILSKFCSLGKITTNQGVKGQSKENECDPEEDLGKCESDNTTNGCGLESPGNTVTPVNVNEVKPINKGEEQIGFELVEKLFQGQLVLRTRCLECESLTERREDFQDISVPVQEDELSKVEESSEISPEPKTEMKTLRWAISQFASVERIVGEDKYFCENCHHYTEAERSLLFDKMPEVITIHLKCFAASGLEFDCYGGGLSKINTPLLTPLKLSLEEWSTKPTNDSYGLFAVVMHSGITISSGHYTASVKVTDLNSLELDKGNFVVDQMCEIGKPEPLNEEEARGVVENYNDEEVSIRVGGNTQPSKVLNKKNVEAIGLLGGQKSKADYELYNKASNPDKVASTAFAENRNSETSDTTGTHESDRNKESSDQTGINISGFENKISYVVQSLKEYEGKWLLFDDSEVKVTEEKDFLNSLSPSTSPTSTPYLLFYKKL
Peptidyl-prolyl cis-trans isomerase NIMA-interacting 1 (Homo sapiens), sequence (Q13526 whole entry, looked up): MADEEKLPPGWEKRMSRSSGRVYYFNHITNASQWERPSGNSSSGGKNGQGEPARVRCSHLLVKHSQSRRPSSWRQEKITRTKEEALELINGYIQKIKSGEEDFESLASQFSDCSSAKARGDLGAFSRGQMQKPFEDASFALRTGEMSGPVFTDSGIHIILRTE
Thyrotropin-releasing hormone receptor (Homo sapiens), sequence (P34981 whole entry, looked up): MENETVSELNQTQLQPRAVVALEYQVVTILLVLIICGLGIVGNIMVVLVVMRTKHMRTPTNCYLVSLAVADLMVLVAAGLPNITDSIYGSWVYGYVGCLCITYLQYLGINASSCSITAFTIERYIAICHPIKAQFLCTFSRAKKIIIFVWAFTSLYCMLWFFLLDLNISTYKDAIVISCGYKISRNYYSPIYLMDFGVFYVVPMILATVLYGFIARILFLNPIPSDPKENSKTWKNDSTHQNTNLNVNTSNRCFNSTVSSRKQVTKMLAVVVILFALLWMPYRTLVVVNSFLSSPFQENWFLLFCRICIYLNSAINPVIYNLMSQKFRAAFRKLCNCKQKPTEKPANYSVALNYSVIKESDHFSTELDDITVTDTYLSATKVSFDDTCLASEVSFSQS
Methanococcus maripaludis chaperonin (MmCpn), sequence (Q6LX38 1-543): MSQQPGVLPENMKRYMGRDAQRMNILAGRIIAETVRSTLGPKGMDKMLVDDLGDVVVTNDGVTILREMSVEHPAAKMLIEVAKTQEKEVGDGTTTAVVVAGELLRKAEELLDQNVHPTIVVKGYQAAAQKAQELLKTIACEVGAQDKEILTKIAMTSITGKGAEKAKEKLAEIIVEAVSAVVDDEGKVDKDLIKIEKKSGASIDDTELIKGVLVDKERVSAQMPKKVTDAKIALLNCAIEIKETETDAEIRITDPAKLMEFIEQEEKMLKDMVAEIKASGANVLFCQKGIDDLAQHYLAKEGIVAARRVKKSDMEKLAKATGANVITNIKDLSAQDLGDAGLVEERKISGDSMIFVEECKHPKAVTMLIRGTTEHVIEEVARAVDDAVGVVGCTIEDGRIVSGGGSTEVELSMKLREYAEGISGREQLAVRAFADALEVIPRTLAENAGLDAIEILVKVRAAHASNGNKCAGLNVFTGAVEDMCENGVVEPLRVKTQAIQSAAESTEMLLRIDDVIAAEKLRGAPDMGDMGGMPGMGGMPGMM

Consider `CN(C)CCCC1(c2ccc(F)cc2)OCc2cc(C#N)ccc21` (configuration not stated), for which the Potency entry in assay [1], in [5], in assay [6], in [9], in assay [12] and in [14] was “inactive” in each case. For the same molecule, the Potency result in assay [15] and in [16] was “inactive” each time. For the same molecule, the result in assay [2], in assay [3], in assay [4], in [7], in [10] and in [11] was inactive. For the same molecule, the result in assay [13] and in assay [17] was inactive. In [8], the activation was 3.31% (inactive). Moreover, in assay [9], the viability change amounted to 6.56%.

Consider `Cc1cc(O)c2c(c1)C(=O)c1cc(O)cc(O)c1C2=O`, for which the call in assay [2], in [3], in assay [4], in assay [7], in assay [10] and in assay [11] was inactive. Besides, the call in assay [13] and in assay [17] was inactive. Further, the Potency result in assay [5], in assay [18], in [6], in assay [9], in [12] and in [14] was “inactive” in each case. Besides, the Potency entry in [19] was “inactive”. The activation in [8] is 10.2% (inactive). For the same molecule, in assay [9], the viability change was -15.1%.

`COc1ccc2cc([C@H](C)C(=O)O)ccc2c1`: in [1], the Potency is 6 nM (active). Moreover, the call in [2], in assay [3], in assay [4], in assay [20], in assay [7] and in [10] was inactive. For the same molecule, the molecule was classed as inactive in assay [11], in assay [13] and in assay [17]. For the same molecule, the Potency result in [5], in assay [18], in [6], in assay [9], in [12] and in assay [14] was “inactive” in each case. Further, the Potency entry in [15] and in [19] was “inactive” each time. Moreover, the viability change in assay [9] is -8.13%.

`Oc1ccc2ccccc2c1SSc1c(O)ccc2ccccc12`: the Potency in assay [1] is 6 nM (active). The molecule was classed as inactive in assay [2], in assay [4], in [7], in [10], in assay [13] and in assay [17]. Moreover, the Potency result in assay [18], in assay [6], in assay [9], in assay [14], in [15] and in [16] was “inactive” throughout. Also, the Potency result in assay [19] was “inactive”. In addition, in assay [9], the viability change is 7.1%.

Regarding `O=C1NC(=O)C(c2ccccc2[N+](=O)[O-])=C1Nc1ccc(O)c(Cl)c1`, the Potency in [1] is 35500 nM (active); in assay [5], 5170 nM (active). Moreover, the call in assay [2], in assay [3], in [4], in [10], in assay [11] and in assay [13] was inactive. Moreover, the molecule was classed as inactive in [17]. The Potency entry in assay [18], in assay [6], in [9], in assay [14], in assay [15] and in assay [16] was “inactive” in each case. Further, in assay [19], the Potency entry was “inactive”. The activation in [8] is 1.69% (inactive). Also, the viability change in [9] came to 5.73%.
